We go through nine molecules from PubChem BioAssay (NCI).

Assay [1] is described as follows: NCI Yeast Anticancer Drug Screen. Data for the rad50 strain (AID 155).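 Also: 0% = growth of vehicle-only cultures of the same strain.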 The following applies: S. cerevisiae rad50 strain growth inhibition, stronger effect = higher value. Summed up:
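DNA repair mutant yeast, compound exposure, growth read-out; inhibition is taken relative to vehicle.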

Assay [2] in a line: NCI Yeast Anticancer Drug Screen. Data for the mec2-1 strain (AID 157). As to conditions: S. cerevisiae mec2-1 strain, stronger effect = higher value. Summed up: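 Using mec2-1 yeast: add compound, measure growth, express inhibition versus vehicle-treated cultures.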
The nature of assay [3]: NCI Yeast Anticancer Drug Screen. Data for the sgs1 mgt1 strain (AID 161).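 Also: 0% = growth of cultures given vehicle only.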 The following applies: S. cerevisiae sgs1 mgt1 strain, stronger effect = higher value. The procedure, abridged:
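Compounds are added to genetically altered yeast, and growth is compared with cultures given vehicle alone to give percent inhibition.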

Assay [4] can be described thus: NCI Yeast Anticancer Drug Screen. Data for the cln2 rad14 strain (AID 165).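 Also: 0% = growth equal to vehicle treated cultures.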 As to conditions: S. cerevisiae cln2 rad14 strain, stronger effect = higher value. Summed up:
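Yeast strain cln2 rad14, bearing defects in cell cycle control and DNA repair, serves as the test system; values reflect growth inhibition compared with vehicle.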

Assay [5] is described as follows: NCI Yeast Anticancer Drug Screen. Data for the bub3 strain (AID 167). As to conditions: S. cerevisiae bub3 mutant strain, stronger effect = higher value. Summed up:
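In this screen, a yeast mutant lacking normal mitotic checkpoint function is challenged with compound. Relative growth versus vehicle gives the inhibition value.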

Assay [6] is described as follows: NCI Yeast Anticancer Drug Screen. Data for the mlh1 rad18 strain (AID 175). The following applies: S. cerevisiae mlh1 rad18 strain growth inhibition, stronger effect = higher value. The procedure, abridged: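 Steps: expose repair-defective yeast to compound; measure growth; express inhibition against vehicle-treated controls.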
The mark [7] stands for this setting: at 5.0 µM (retest, dose inferred, filed as 0.5).
Where [8] appears, read: at 50.0 µM (retest, dose inferred, filed as 5.0).

Compounds without any hit were thinned out: in the full panel of roughly 79,000, 15% have a hit. A number with no mark means an inactive call. Active and inactive are the calls of the source. Rule as the data show it: active = growth inhibition above about 70%; inactive = the rest.

With `Nc1ccc(Cc2ccc(N)c(Cl)c2)cc1Cl`, the growth inhibition is -6% in assay [1] (setting [7]); 90% (active) in assay [1] (setting [8]); 78% (active) in assay [1] (at 50.0 µM); -8% in assay [2] (setting [7]); 78% (active) in assay [2] (setting [8]); 95.1% (active) in assay [2] (at 50.0 µM). For the same molecule, the growth inhibition in assay [3] (setting [7]) is -1%; in assay [3] (setting [8]) it was 92% (active); in assay [3] (at 50.0 µM), 95.2% (active); in assay [4] (setting [7]), -10%; in assay [4] (setting [8]), 91% (active); in assay [4] (at 50.0 µM), 75.8% (active). The growth inhibition in assay [5] (setting [7]) was 0%; in assay [5] (setting [8]), 93% (active); in assay [5] (at 50.0 µM) it was 96.8% (active); in assay [6] (setting [7]), -3%; in assay [6] (setting [8]) it was 97% (active); in assay [6] (at 50.0 µM), 97.2% (active).

With `Cc1ccc(P(=O)(c2ccc(C)cc2)c2ccc(C)cc2)cc1.Cc1ccc(P(=O)(c2ccc(C)cc2)c2ccc(C)cc2)cc1.[Cl][Sn]([Cl])([Cl])[Cl]`, the growth inhibition in assay [1] (setting [7]) is 4%; in assay [1] (setting [8]), 1%; in assay [1] (at 50.0 µM) it was -9.9%; in assay [2] (setting [7]) it was 0%; in assay [2] (setting [8]), 1%; in assay [2] (at 50.0 µM), 0.85%. Also, the growth inhibition in assay [3] (setting [7]) was 2%; in assay [3] (setting [8]), 6%; in assay [3] (at 50.0 µM), 42.6%; in assay [4] (setting [7]), 4%; in assay [4] (setting [8]) it was 8%; in assay [4] (at 50.0 µM), 4.1%. Further, the growth inhibition in assay [5] (setting [7]) was 13%; in assay [5] (setting [8]) it was 72% (active); in assay [5] (at 50.0 µM) it was 76.2% (active); in assay [6] (setting [7]) it was 3%; in assay [6] (setting [8]), 1%; in assay [6] (at 50.0 µM), 38%.

As to `COc1ccc(/C=C/[N+](=O)[O-])c(OC)c1OC`, the growth inhibition was 43% in assay [1] (setting [7]); 50% in assay [1] (setting [8]); 84.5% (active) in assay [1] (at 50.0 µM); 52% in assay [2] (setting [7]); 55% in assay [2] (setting [8]); 92.5% (active) in assay [2] (at 50.0 µM). For the same molecule, the growth inhibition in assay [3] (setting [7]) was 48%; in assay [3] (setting [8]), 100% (active); in assay [3] (at 50.0 µM), 93.2% (active); in assay [4] (setting [7]), 50%; in assay [4] (setting [8]) it was 99% (active); in assay [4] (at 50.0 µM), 54%. For the same molecule, the growth inhibition in assay [5] (setting [7]) is 69%; in assay [5] (setting [8]), 99% (active); in assay [5] (at 50.0 µM) it was 91.8% (active); in assay [6] (setting [7]), 39%; in assay [6] (setting [8]), 48%; in assay [6] (at 50.0 µM), 87.8% (active).

Consider `CC(C)C1(NC(=O)C2C=C3c4cccc5[nH]cc(c45)CC3N(C)C2)OC2(O)C3CCCN3C(=O)C(Cc3ccccc3)N2C1=O` (configuration not stated), for which the growth inhibition was 0% in assay [1] (setting [7]); 94% (active) in assay [1] (setting [8]); 96.2% (active) in assay [1] (at 50.0 µM); -47% in assay [2] (setting [7]); 92% (active) in assay [2] (setting [8]); 97.1% (active) in assay [2] (at 50.0 µM). Also, the growth inhibition in assay [3] (setting [7]) was -2%; in assay [3] (setting [8]), 89% (active); in assay [3] (at 50.0 µM), 98.2% (active); in assay [4] (setting [7]), -8%; in assay [4] (setting [8]) it was 95% (active); in assay [4] (at 50.0 µM), 94.5% (active). Besides, the growth inhibition is -4% in assay [5] (setting [7]); 95% (active) in assay [5] (setting [8]); 96.8% (active) in assay [5] (at 50.0 µM); -2% in assay [6] (setting [7]); 97% (active) in assay [6] (setting [8]); 97% (active) in assay [6] (at 50.0 µM).

With `O=c1[nH]cnc2[nH]cc(CN3CCCCC3)c12`, the growth inhibition in assay [1] (setting [7]) was 7%; in assay [1] (setting [8]), 21%; in assay [1] (at 50.0 µM) it was 17.8%; in assay [2] (setting [7]), -7%; in assay [2] (setting [8]), 2%; in assay [2] (at 50.0 µM), 13.2%. In addition, the growth inhibition was -1% in assay [3] (setting [7]); 29% in assay [3] (setting [8]); -1.4% in assay [3] (at 50.0 µM); -32% in assay [4] (setting [7]); 0% in assay [4] (setting [8]); 33.2% in assay [4] (at 50.0 µM). In addition, the growth inhibition in assay [5] (setting [7]) is 12%; in assay [5] (setting [8]), -1%; in assay [5] (at 50.0 µM) it was -54.8%; in assay [6] (setting [7]), 3%; in assay [6] (setting [8]), 8%; in assay [6] (at 50.0 µM) it was 9.4%.

Take `CC[C@@]1(O)C[C@H](OC2CC(N)C(O)C(C)O2)c2c(O)c3c(c(O)c2[C@H]1C(=O)OC)C(=O)c1cccc(O)c1C3=O` (some centres not stated): the growth inhibition is 63% in assay [1] (setting [7]); 99% (active) in assay [1] (setting [8]); 78.1% (active) in assay [1] (at 50.0 µM); 27% in assay [2] (setting [7]); 99% (active) in assay [2] (setting [8]); 87.5% (active) in assay [2] (at 50.0 µM). Also, the growth inhibition in assay [3] (setting [7]) is 48%; in assay [3] (setting [8]), 99% (active); in assay [3] (at 50.0 µM), 80.2% (active); in assay [4] (setting [7]), 39%; in assay [4] (setting [8]), 99% (active); in assay [4] (at 50.0 µM), 67.3%. For the same molecule, the growth inhibition in assay [5] (setting [7]) was 52%; in assay [5] (setting [8]) it was 99% (active); in assay [5] (at 50.0 µM) it was 76.7% (active); in assay [6] (setting [7]) it was 50%; in assay [6] (setting [8]) it was 98% (active); in assay [6] (at 50.0 µM), 80.2% (active).

With `CCCCCCCCCCCCCCCCCC[N+](C)(C)C`, the growth inhibition is 98% (active) in assay [1] (setting [7]); 96% (active) in assay [1] (setting [8]); 88.5% (active) in assay [1] (at 50.0 µM); 99% (active) in assay [2] (setting [7]); 97% (active) in assay [2] (setting [8]); 91.4% (active) in assay [2] (at 50.0 µM). The growth inhibition was 99% (active) in assay [3] (setting [7]); 95% (active) in assay [3] (setting [8]); 89.8% (active) in assay [3] (at 50.0 µM); 99% (active) in assay [4] (setting [7]); 95% (active) in assay [4] (setting [8]); 89.9% (active) in assay [4] (at 50.0 µM). Also, the growth inhibition is 99% (active) in assay [5] (setting [7]); 96% (active) in assay [5] (setting [8]); 87% (active) in assay [5] (at 50.0 µM); 97% (active) in assay [6] (setting [7]); 96% (active) in assay [6] (setting [8]); 89.8% (active) in assay [6] (at 50.0 µM).

Turning to `CC(C)(C)OC(=O)NC(CSC(c1ccccc1)(c1ccccc1)c1cccs1)C(=O)O` (configuration not stated), the growth inhibition is 7% in assay [1] (setting [7]); 97% (active) in assay [1] (setting [8]); 95.7% (active) in assay [1] (at 50.0 µM); 17% in assay [2] (setting [7]); 99% (active) in assay [2] (setting [8]); 69.2% in assay [2] (at 50.0 µM). Besides, the growth inhibition in assay [3] (setting [7]) is 7%; in assay [3] (setting [8]) it was 99% (active); in assay [3] (at 50.0 µM), 96.5% (active); in assay [4] (setting [7]), 23%; in assay [4] (setting [8]) it was 99% (active); in assay [4] (at 50.0 µM) it was 78.8% (active). The growth inhibition in assay [5] (setting [7]) is 9%; in assay [5] (setting [8]) it was 99% (active); in assay [5] (at 50.0 µM), 14.2%; in assay [6] (setting [7]), 12%; in assay [6] (setting [8]), 99% (active); in assay [6] (at 50.0 µM) it was 83.2% (active).

Consider `COC1(OC)C(Cl)=C(Cl)C(Cl)=C1Cl`, for which the growth inhibition is 9% in assay [1] (setting [7]); 95% (active) in assay [1] (setting [8]); 46.4% in assay [1] (at 50.0 µM); -2% in assay [2] (setting [7]); 84% (active) in assay [2] (setting [8]); 46.5% in assay [2] (at 50.0 µM). For the same molecule, the growth inhibition in assay [3] (setting [7]) is -1%; in assay [3] (setting [8]), 91% (active); in assay [3] (at 50.0 µM) it was 75.2% (active); in assay [4] (setting [7]) it was 0%; in assay [4] (setting [8]) it was 42%; in assay [4] (at 50.0 µM) it was -9.85%. Moreover, the growth inhibition was 2% in assay [5] (setting [7]); 89% (active) in assay [5] (setting [8]); 58.8% in assay [5] (at 50.0 µM); 4% in assay [6] (setting [7]); 76% (active) in assay [6] (setting [8]); 78.8% (active) in assay [6] (at 50.0 µM).
